Compound activity: PubChem BioAssay, several laboratories
Sampled rows, rich in hits. Any-hit rate of the full collection: about 7.1%.
M1 ag – activates the M1 muscarinic receptor. AID 626. B-score at 10 µM. CHO-M1 cells, Fluo-4 calcium fluorescence, agonist mode; stronger effect = higher value. 64,000 compounds, 3% hits;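 active = fluorescence rise, raw or as B-score row- and column-corrected plate score, outside the 99.7% band of its plate's samples, either direction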
PTK2B oligo ant – blocks oligomerization of human Pyk2 in cells; Q14289; Q293 cells, Pyk2 FERM NanoBiT luminescence; stronger effect = lower value; z-score (the deposit names both 25 µM and 10 µM); 99,000 compounds, 0.83% hits;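 active = Z-score of -3 or lower, scaled per plate to the spread of control and sample wells; inactive = z-score above -3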;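 note: negative z-score means lost luminescence so less FERM oligomerization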
M1 antag – blocks the rat M1 muscarinic receptor response to acetylcholine | CHO-M1 cells, Fluo-4 calcium, ACh EC80 antagonist mode; stronger effect = lower value | B-score at 10 µM | 64,000 compounds, 3.4% hits | AID 628;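 active = calcium fluorescence response, raw or row-and-column corrected B-score, differing from the plate sample mean either way at a set confidence level, mostly lower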
Target sequence (P08482 whole entry, looked up): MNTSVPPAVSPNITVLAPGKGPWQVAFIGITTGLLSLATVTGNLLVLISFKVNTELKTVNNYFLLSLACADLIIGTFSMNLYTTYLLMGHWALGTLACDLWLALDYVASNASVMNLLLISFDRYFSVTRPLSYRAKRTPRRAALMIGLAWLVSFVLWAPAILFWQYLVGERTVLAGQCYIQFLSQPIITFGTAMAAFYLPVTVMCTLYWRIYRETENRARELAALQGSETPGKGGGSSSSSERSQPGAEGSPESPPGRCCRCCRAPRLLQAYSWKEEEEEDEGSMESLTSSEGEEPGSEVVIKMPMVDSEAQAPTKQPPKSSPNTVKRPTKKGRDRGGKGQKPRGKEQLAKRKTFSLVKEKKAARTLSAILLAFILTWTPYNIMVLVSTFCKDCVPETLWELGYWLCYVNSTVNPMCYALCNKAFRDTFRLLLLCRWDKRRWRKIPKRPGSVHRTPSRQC
Cav3 T inh – blocks human Cav3.2 T-type calcium channel. O95180. Cav3.2-expressing cells, Fluo-4 calcium fluorescence FDSS; stronger effect = lower value. B-score at 10 µM. 100,000 compounds, 4% hits;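 active = single-dose well whose peak fluorescence ratio is a statistical outlier from its plate by either plate-standardised score or position-corrected B-score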
M1 antag conf – M1 muscarinic receptor (rat) antagonism, confirmed. CHO-M1 cells, Fluo-4 calcium, ACh EC80 antagonism; stronger effect = lower value. shares compounds with M1 antag. 1,700 compounds, 43% hits. calcium response (max-min fluorescence) at 10 µM;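 active = calcium response below the same-plate mean of wells given acetylcholine alone at its 80%-effect dose, minus 3 SD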;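 note: raw fluorescence intensity difference in arbitrary instrument units and not normalized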
mGluR4 antag – acts on human mGluR4 in M1 antagonist selectivity test | 1,700 compounds, 0.9% hits | AID 678 | shares compounds with M1 antag | CHO-mGluR4 calcium flux, Fluo-4 fluorescence, glutamate EC80; stronger effect = lower value | fluorescence response (max-min) at 10 µM;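 active = fluorescence response below the plate's average for near-maximal glutamate wells, less 3 SD of those wells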;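 note: raw unnormalized fluorescence span taken in the window right after glutamate addition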
* hit, by the source's call; . = no result given.

SMILES | M1 ag | PTK2B oligo ant | M1 antag | Cav3 T inh | M1 antag conf | mGluR4 antag
O=C1CC2(CCCC2)Oc2ccc(F)cc21 | . | . | . | 0.43 | . | .
O=C(NC1CCS(=O)(=O)C1)C1CCCCN1S(=O)(=O)c1ccc(Cl)cc1 (centres undefined) | 0.31 | 0.08 | -3.4* | 0.31 | 584 | 249
O=C(Nc1nc(-c2ccc(S(=O)(=O)N3CCCC3)cc2)cs1)C1COc2ccccc2O1 (centres undefined) | -1.9 | 0.13 | -8.7* | -3.2 | 559 | 206
Clc1ccc(C2=CSC3=NCCN23)cc1Cl | -0.22 | 0.01 | -2.2* | -0.59 | 535 | 241
COc1ccc(C2CCCN2C(=O)Nc2cccc(C(C)=O)c2)cc1OC (centres undefined) | -0.11 | -0.07 | -2.5* | 1.2 | 620 | 249
COc1ccccc1NC(=O)N1CCC(c2nc3cc(C)c(C)cc3[nH]2)CC1 | . | 0.2 | . | -0.57 | . | .
Clc1ccc(OCCn2ccnc2)c(Cl)c1 | -1.7 | -0.39 | -3* | -0.45 | 408* | 211
CCOc1ccc(Nc2nc(Cc3nnc(SCC(N)=O)o3)cs2)cc1 | -0.9 | -0.54 | -1.7* | -0.085 | 661 | 262
COC(=O)C1=CN(C)C=C(C(=O)OC)C1c1ccc(O)c(OC)c1 | -0.22 | -0.39 | -0.33 | 0.048 | . | .
Cc1ccc(-n2nnnc2SCC(=O)c2cc(C)n(CC3CCCO3)c2C)cc1 (centres undefined) | -0.46 | 0.69 | 0.011 | -1.5 | . | .
Cn1c(=Nc2ccc(N3CCOCC3)cc2)ccc2ccccc21 | 0.32 | -0.13 | -10* | 0.48 | 289* | 197
CCCCNCCCOc1cccc(Cl)c1 | -2.8* | 0.14 | -4.6* | 0.77 | 483 | 219
Cc1ccc(Cn2c(SCCN3CCCCC3)nc3c2c(=O)[nH]c(=O)n3C)cc1 | 0.015 | . | -1.9* | 0.39 | 457* | 232
Cc1cccc(CS(=O)(=O)Cc2ccc(C(=O)NCc3cccnc3)o2)c1 | -0.008 | 0.95 | -18* | 0.53 | 625 | 245
CC(=O)Nc1ccc(N2C(=O)CSC2c2c(F)cccc2Cl)cc1 (centres undefined) | . | -0.34 | . | 0.52 | . | .
CCOC(=O)C1=C(C)NC(=O)NC1c1ccc(N(CC)CC)cc1 (centres undefined) | 0.83 | . | -3.1* | -0.095 | 391* | 274
Cc1ccc2ccc(S(=O)(=O)n3nc(C)cc3C)cc2c1 | -1.3 | 4.1 | -2* | -3.5 | 443* | 269
C=CCn1c(SCCN2CCCCC2)nc2c1c(=O)[nH]c(=O)n2C | 0.032 | . | -2.7* | 0.3 | 468 | 203
CCCNC(=O)CC(NS(=O)(=O)c1ccc(Cl)cc1)c1ccco1 (centres undefined) | 1.2 | 1.5 | -0.6 | -0.06 | . | .
CCN1CCN(C(=O)CCCCCn2c(=O)[nH]c3cc(C(=O)OC)ccc3c2=O)CC1 | 0.012 | -0.45 | -0.52 | 0.2 | . | .
CCn1c(SCC(=O)N2CCc3ccccc32)nc2c(c1=O)SC(C)C2 (centres undefined) | -0.0046 | . | 0.13 | . | . | .
Cc1nnc(SCC(=O)Nc2ccc(S(=O)(=O)N3CCCC3)cc2)n1N | -0.033 | 0.33 | -4.7* | -1.3 | 276* | 241
COC(=O)c1ccc(OCC(=O)c2ccccc2OC)cc1 | . | -0.71 | . | -0.28 | . | .
Cn1c(=O)[nH]c(=O)c2c1nc(SCCN1CCCCC1)n2Cc1ccccc1 | 0.0092 | 1.2 | -3.8* | 0.098 | 530* | 205
CC12C=CC3(O1)C(C(=O)N(c1ccccc1)C3C(=O)NC1CCCC1)C2C(N)=O (centres undefined) | . | 0.14 | . | 0.26 | . | .
SMILES | M1 ag | PTK2B oligo ant | M1 antag | Cav3 T inh | M1 antag conf | mGluR4 antag
CC(=O)c1ccccc1NS(=O)(=O)c1c(C)nn(-c2ccccc2)c1C | -0.87 | -1.6 | -3.4* | -0.64 | 569 | 241
Cn1c(=O)[nH]c(=O)c2c1nc(SCCN1CCCCC1)n2CCCc1ccccc1 | 0.43 | 0.04 | -3.8* | 0.88 | 428 | 187
CCC(C)Sc1nc2c(c(=O)[nH]c(=O)n2C)n1Cc1ccccc1Cl (centres undefined) | 0.72 | . | -0.54 | -4.4 | . | .
CCOc1ccc(NC(=O)C2CC(=O)N(c3cc(C)cc(C)c3)C2)cc1 (centres undefined) | -0.14 | -1.1 | -2.8* | -2.4 | 505 | 231
CCOC(=O)c1c(C)c(-c2ccccc2)n(CC(=O)NCCC(C)C)c1C | . | . | . | -1.8 | . | .
N=c1sccn1CC(=O)Nc1cccc(Oc2ccccc2)c1 | 0.88 | -0.12 | -2.4* | -0.56 | 381* | 238
CC(O)CNC(=O)C1CCN(Cc2ccc(OCc3ccccc3)cc2)CC1 (centres undefined) | -0.39 | 0.3 | -4.8* | 0.23 | 572 | 232
O=C(CNC1CCCCCC1)Nc1ccc(S(=O)(=O)NC2CC2)cc1 | -0.96 | -0.15 | -4.8* | 0.067 | 182* | 255
CC(CN1CCCCC1)OC(=O)c1cc2ccccc2o1 (centres undefined) | -1.1 | 0.29 | -4.7* | 0.00019 | 296* | 252
CSc1ccc(-c2nnn(Cc3ccc(C)cc3)n2)cc1 | 1.4 | 0.57 | -5.4* | -0.41 | 617 | 244
C=CCCCCCCCC(=O)OC | . | . | . | 0.41 | . | .
C=CCn1c(SCC(=O)N2CCCC2)nc2scc(-c3cccs3)c2c1=O | . | 0.03 | . | . | . | .
Cc1ccccc1N(CC(=O)NCCc1ccccc1)C(=O)c1ccc(N2CCCC2)nc1 | -0.95 | -1.1 | -4.6* | -4.8* | 667 | 241
CCCCn1c(=N)n(CC(O)COc2ccccc2)c2ccccc21 (centres undefined) | 0.013 | 2.4 | -2.3* | -3.2 | 627 | 234
O=C(Nc1cnn(Cc2ccc(Cl)c(Cl)c2)c1)C12CC3CC(CC(C3)C1)C2 | . | -0.95 | . | -0.043 | . | .
CCCCN(CC)CCNc1c(N2CCN(C(=O)OCC)CC2)c(=O)c1=O | -0.0065 | 0.62 | -2.1* | 0.3 | 608 | 234
O=C(Nc1ccccc1C(=O)NCc1ccco1)c1ccco1 | 0.43 | -1.1 | -0.086 | 0.11 | . | .
CCN(CC)C(=O)C1CCCN(Cc2ccc(F)c(F)c2)C1 (centres undefined) | 0.83 | -1.3 | -4.1* | -0.11 | 649 | 256
N=c1c(C(=O)NC2CCCC2)cc2c(=O)n3ccccc3nc2n1C1CCCC1 | 1.9 | -0.5 | 0.7 | 0.48 | . | .
CCOc1ccc2nc(NC(=O)CS(=O)(=O)c3ccc(C)cc3)sc2c1 | . | 0.37 | . | -0.69 | . | .
CC(C)[N+](C)(CCOC(=O)C1c2ccccc2Oc2ccccc21)C(C)C | 0.77 | . | -16* | 1.1 | 19* | 233
Cc1ccc(-c2nnc(N3CCN(C(=O)CN4C(=O)c5ccccc5C4=O)CC3)c3ccccc23)cc1 | 1 | 1.2 | -0.095 | 0.041 | . | .
O=C(COC(=O)CCNS(=O)(=O)c1ccc(Cl)cc1)NCc1ccco1 | 1.4 | -0.56 | -2.8* | -0.052 | 612 | 240
O=C(Nc1ccc(N2CCN(C(=O)c3cccs3)CC2)c(Cl)c1)c1ccco1 | . | -2.2 | . | 0.7 | . | .
COc1ccccc1-c1noc(-c2ccccc2)n1 | -0.0044 | -0.62 | -17* | . | 506* | 263
O=C(NCc1ccncc1)c1cccc(Cn2cc(Br)cn2)c1 | -1.2 | 1.1 | -10* | 0.38 | 88* | 205
